From the supplement of paper PMC8728848
Shown is part of a subset that was picked to be rich in the strongest signals.

Tests used:
Assay in all cases: glycan array binding signal (z-score within array); higher = stronger binding
Conditions in all cases: glycan notation: IUPAC condensed, linker removed
[1] = biological target: Fuc(a1-2)Gal(b1-3)[Fuc(a1-4)]GlcNAc(b1-3)[Fuc(a1-3)[Gal(b1-4)]GlcNAc(b1-6)]Gal(b1-4)Glc
In short: (§1)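 Columns mapping to the same glycan were averaged after glycan names were converted to IUPAC-condensed notation. The data come from 3228 arrays in the Consortium for Functional Glycomics database, limited to those with an available protein sequence. Binding is reported as a within-array Z-score averaged across arrays of one protein sequence and across linkers.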

[2] = biological target: Fuc(a1-2)Gal(b1-4)Fuc(a1-3)]GlcNAc(b1-2)Man(a1-3)[Fuc(a1-2)Gal(b1-4)[Fuc(a1-3)]GlcNAc(b1-2)Man(a1-6)]Man(b1-4)GlcNAc(b1-4)GlcNAc
In short: as §1

[3] = biological target: Fuc(a1-2)Gal(b1-4)[Fuc(a1-3)]GlcNAc(b1-3)Gal(b1-4)[Fuc(a1-3)]GlcNAc
In short: as §1

[4] = biological target: Fuc(a1-2)Gal6S(b1-4)Glc
In short: as §1

[5] = biological target: Fuc(a1-2)[Gal(a1-3)]Gal(b1-3)GlcNAc(b1-2)Man(a1-3)[Fuc(a1-2)[Gal(a1-3)]Gal(b1-3)GlcNAc(b1-2)Man(a1-6)]Man(b1-4)GlcNAc(b1-4)GlcNAc
In short: as §1

[6] = biological target: Fuc(a1-2)[Gal(a1-3)]Gal(b1-4)Glc
In short: as §1

[7] = biological target: Fuc(a1-2)[Gal(a1-3)]Gal(b1-4)GlcNAc(b1-2)Man(a1-3)[Fuc(a1-2)[Gal(a1-3)]Gal(b1-4)GlcNAc(b1-2)Man(a1-6)]Man(b1-4)GlcNAc(b1-4)GlcNAc
In short: as §1

[8] = biological target: Fuc(a1-2)[GalNAc(a1-3)]Gal(b1-4)[Fuc(a1-3)]GlcNAc
In short: as §1

[9] = biological target: Fuc(a1-3)[Gal(b1-4)]GlcNAc(b1-3)Gal(b1-3)[Fuc(a1-4)]GlcNAc
In short: as §1

[10] = biological target: Fuc(a1-3)[Gal(b1-4)]GlcNAc(b1-3)GalNAc
In short: as §1

[11] = biological target: Fuc(a1-3)[Gal(b1-4)]GlcNAc6S
In short: as §1

[12] = biological target: Fuc(a1-4)GlcNAc
In short: as §1

[13] = biological target: Fuc(b1-3)GlcNAc
In short: as §1

[14] = biological target: Gal(a1-4)Gal(b1-3)GlcNAc(b1-2)Man(a1-3)[Gal(a1-4)Gal(b1-3)GlcNAc(b1-2)Man(a1-6)]Man(b1-4)GlcNAc(b1-4)GlcNAc
In short: as §1

[15] = biological target: Gal(b1-2)Gal
In short: as §1

[16] = biological target: Gal(b1-3)GalNAc(a1-3)[Fuc(a1-2)]Gal(b1-4)GlcNAc
In short: as §1

[17] = biological target: Gal(b1-3)GlcNAc(b1-3)Gal(b1-4)Glc
In short: as §1

[18] = biological target: Gal(b1-3)[Fuc(a1-4)]GlcNAc(b1-3)Gal(b1-3)[Fuc(a1-4)]GlcNAc
In short: as §1

[19] = biological target: Gal(b1-3)[Fuc(a1-4)]GlcNAc(b1-6)GalNAc
In short: as §1

[20] = biological target: Gal(b1-4)GlcNAc(b1-2)Man(a1-6)[Man(a1-3)]Man(b1-4)GlcNAc(b1-4)GlcNAc
In short: as §1

[21] = biological target: Gal(b1-4)GlcNAc(b1-3)Gal(b1-4)GlcNAc
In short: as §1

[22] = biological target: Gal(b1-4)GlcNAc(b1-3)Gal(b1-4)GlcNAc(b1-2)Man(a1-3)[Gal(b1-4)GlcNAc(b1-3)Gal(b1-4)GlcNAc(b1-2)Man(a1-6)]Man(b1-4)GlcNAc(b1-4)GlcNAc
In short: as §1

[23] = biological target: Gal(b1-4)GlcNAc(b1-3)Gal(b1-4)GlcNAc(b1-3)Gal(b1-4)GlcNAc(b1-3)Gal(b1-4)GlcNAc(b1-3)Gal(b1-4)GlcNAc(b1-2)[Gal(b1-4)GlcNAc(b1-3)Gal(b1-4)GlcNAc(b1-3)Gal(b1-4)GlcNAc(b1-3)Gal(b1-4)GlcNAc(b1-3)Gal(b1-4)GlcNAc(b1-6)]Man(a1-6)[Gal(b1-4)GlcNAc(b1-3)Gal(b1-4)GlcNAc(b1-3)Gal(b1-4)GlcNAc(b1-3)Gal(b1-4)GlcNAc(b1-3)Gal(b1-4)GlcNAc(b1-2)Man(a1-3)]Man(b1-4)GlcNAc(b1-4)[Fuc(a1-6)]GlcNAc
In short: as §1

[24] = biological target: Gal(b1-4)GlcNAc(b1-3)[GlcNAc(b1-6)]Gal(b1-4)GlcNAc
In short: as §1

[25] = biological target: Gal(b1-4)GlcNAc(b1-6)[Gal(b1-4)GlcNAc(b1-3)]GalNAc
In short: as §1

[26] = biological target: Gal3S(b1-3)[Fuc(a1-4)]GlcNAc
In short: as §1

[27] = biological target: GalNAc(a1-3)GalNAc
In short: as §1

[28] = biological target: GalNAc(b1-3)GalNAc
In short: as §1

[29] = biological target: GalNAc(b1-4)Gal(b1-4)Glc
In short: as §1

[30] = biological target: GalNAc(b1-4)GlcNAc
In short: as §1

[31] = biological target: GalNAc(b1-4)GlcNAc(b1-2)Man(a1-3)[GalNAc(b1-4)GlcNAc(b1-2)Man(a1-6)]Man(b1-4)GlcNAc(b1-4)GlcNAc
In short: as §1

[32] = biological target: GalNAc3S(b1-4)[Fuc(a1-3)]GlcNAc
In short: as §1

[33] = biological target: GlcNAc(b1-2)Man(a1-3)[GlcNAc(b1-2)Man(a1-6)]Man(b1-4)GlcNAc(b1-4)[Fuc(a1-6)]GlcNAc
In short: as §1

[34] = biological target: GlcNAc(b1-2)[GlcNAc(b1-6)]Man(a1-6)[GlcNAc(b1-2)Man(a1-3)]Man(b1-4)GlcNAc(b1-4)GlcNAc
In short: as §1

[35] = biological target: GlcNAc(b1-3)Gal(b1-4)GlcNAc(b1-2)[GlcNAc(b1-3)Gal(b1-4)GlcNAc(b1-6)]Man(a1-6)[GlcNAc(b1-3)Gal(b1-4)GlcNAc(b1-2)Man(a1-3)]Man(b1-4)GlcNAc(b1-4)GlcNAc
In short: as §1

[36] = biological target: Kdn(a2-3)Gal(b1-4)[Fuc(a1-3)]GlcNAc
In short: as §1

[37] = biological target: Neu5Ac(a2-3)Gal(b1-3)GlcNAc(b1-6)GalNAc
In short: as §1

[38] = biological target: Neu5Ac(a2-3)Gal(b1-4)GlcNAc(b1-2)[Neu5Ac(a2-3)Gal(b1-4)GlcNAc(b1-4)]Man(a1-3)[GlcNAc(b1-4)][Neu5Ac(a2-3)Gal(b1-4)GlcNAc(b1-2)[Neu5Ac(a2-3)Gal(b1-4)GlcNAc(b1-6)]Man(a1-6)]Man(b1-4)GlcNAc(b1-4)GlcNAc
In short: as §1

[39] = biological target: Neu5Ac(a2-3)Gal(b1-4)GlcNAc(b1-3)Gal(b1-4)[Fuc(a1-3)]GlcNAc
In short: as §1

[40] = biological target: Neu5Ac(a2-6)Gal(b1-4)GlcNAc(b1-2)Man(a1-6)[Gal(b1-4)GlcNAc(b1-2)Man(a1-3)]Man(b1-4)GlcNAc(b1-4)GlcNAc
In short: as §1

[41] = biological target: Neu5Ac(a2-6)Gal(b1-4)GlcNAc(b1-3)Gal(b1-4)GlcNAc(b1-3)GalNAc
In short: as §1

[42] = biological target: Neu5Ac(a2-6)GlcNAc(b1-4)GlcNAc(b1-4)GlcNAc
In short: as §1

[43] = biological target: Neu5Ac(a2-8)Neu5Ac(a2-8)Neu5Ac
In short: as §1

[44] = biological target: Neu5Ac9Ac(a2-3)Gal(b1-4)GlcNAc
In short: as §1

[45] = biological target: Neu5Gc(a2-8)Neu5Ac(a2-3)Gal(b1-4)GlcNAc
In short: as §1

[46] = biological target: Neu5Gc(a2-8)Neu5Gc(a2-3)Gal(b1-4)GlcNAc
In short: as §1

B1: XTP3-B-MRH2 (Homo sapiens), Q96DZ1 (protein)
chain: EFLSGSYCFRGGVGWWKYEFCYGKHVHQYHEDKDSGKTSVVVGTWNQEEHIEWAKKNTARAYHLQDDGTQTVRMVSHFYGNGDICDITDKPRQVTVKLKCKESDSPHAVTVYMLEPHSCQYILGVESPVICKILDTA
glycan array binding signal (z-score) [1]: 2.32
glycan array binding signal (z-score) [2]: 2.2
glycan array binding signal (z-score) [3]: -0.464
glycan array binding signal (z-score) [4]: 0.258
glycan array binding signal (z-score) [5]: 2.72
glycan array binding signal (z-score) [6]: 1.19
glycan array binding signal (z-score) [7]: 2.95
glycan array binding signal (z-score) [8]: -0.177
glycan array binding signal (z-score) [9]: -2.1
glycan array binding signal (z-score) [10]: -0.079
glycan array binding signal (z-score) [11]: -0.412
glycan array binding signal (z-score) [12]: 2.2
glycan array binding signal (z-score) [13]: -0.321
glycan array binding signal (z-score) [14]: 0.355
glycan array binding signal (z-score) [15]: -0.575
glycan array binding signal (z-score) [16]: 0.353
glycan array binding signal (z-score) [17]: 0.052
glycan array binding signal (z-score) [18]: 3.38
glycan array binding signal (z-score) [19]: -0.084
glycan array binding signal (z-score) [20]: 2.47
glycan array binding signal (z-score) [21]: 0.386
glycan array binding signal (z-score) [22]: 3.21
glycan array binding signal (z-score) [23]: -0.908
glycan array binding signal (z-score) [24]: 0.199
glycan array binding signal (z-score) [25]: 0.934
glycan array binding signal (z-score) [26]: 0.892
glycan array binding signal (z-score) [27]: 5.08
glycan array binding signal (z-score) [28]: -1.03
glycan array binding signal (z-score) [29]: -0.842
glycan array binding signal (z-score) [30]: 2.09
glycan array binding signal (z-score) [31]: -0.025
glycan array binding signal (z-score) [32]: 0.236
glycan array binding signal (z-score) [33]: -0.201
glycan array binding signal (z-score) [34]: 1.7
glycan array binding signal (z-score) [35]: 0.276
glycan array binding signal (z-score) [36]: -0.353
glycan array binding signal (z-score) [37]: 1.44
glycan array binding signal (z-score) [38]: -1.25
glycan array binding signal (z-score) [39]: -0.481
glycan array binding signal (z-score) [40]: -0.687
glycan array binding signal (z-score) [41]: -0.693
glycan array binding signal (z-score) [42]: 0.385
glycan array binding signal (z-score) [43]: 0.237
glycan array binding signal (z-score) [44]: -0.6
glycan array binding signal (z-score) [45]: 0.283
glycan array binding signal (z-score) [46]: 2.85
